Experimental findings from PubChem BioAssay are described below.

Molecules are shown by their SMILES. Results filed as inconclusive are left out. Active and inactive are the calls of the source. Unless noted, cut-off not given; nearly all actives show AC50 up to about 26 µM.

A short description of assay [1]: growth inhibition of DIPG glioma cells, dose response, cell-based, SU-DIPG-XVII, MIPE5.0, CellTiter-Glo, qHTS (AID 1347060).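 On AC50: cells exposed to compound for 48 hours before viability readout.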 Conditions: SU-DIPG-XVII viability, CellTiter-Glo ATP luminescence.
Assay [2] in a line: growth inhibition of DIPG glioma cells, dose response, cell-based, SU-DIPG-XIII, MIPE4.0, CellTiter-Glo, qHTS (AID 1347061; cut-off not given, nearly all actives have AC50 up to about 37 µM;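 further: cells exposed to compound for 48 hours before readout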). As to conditions: SU-DIPG-XIII viability, CellTiter-Glo ATP luminescence. In general terms: Cellular ATP, detected with luciferase, serves as a proxy for viable cell number.
Assay [3] can be described thus: growth inhibition of DIPG glioma cells, dose response, cell-based, JHH-DIPG-1, MIPE4.0, CellTiter-Glo, qHTS (AID 1347062; cut-off not given, nearly all actives have AC50 up to about 27 µM;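 on AC50: cells exposed to compound for two days before readout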). Conditions: JHH-DIPG-1 viability, CellTiter-Glo ATP luminescence.
A short description of assay [4]: growth inhibition of DIPG glioma cells, dose response, cell-based, SU-DIPG-IV, MIPE4.0, CellTiter-Glo, qHTS (AID 1347063; cut-off not given, nearly all actives have AC50 up to about 30 µM;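 further: compound exposure lasted 48 hours before the viability readout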). Conditions: SU-DIPG-IV viability, CellTiter-Glo ATP luminescence.
A short description of assay [5]: growth inhibition of DIPG glioma cells, dose response, cell-based, SU-DIPG-XIII, MIPE5.0, CellTiter-Glo, qHTS (AID 1347064; cut-off not given, nearly all actives have AC50 up to about 23 µM;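 on AC50: cells exposed to compound for 48 hours before the viability read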). Conditions: SU-DIPG-XIII viability, CellTiter-Glo ATP luminescence.
Assay [6] is described as follows: viability loss in pontine glioma line – cell-based, SU-DIPG-XXV, MIPE5.0, CellTiter-Glo, qHTS, dose response (AID 1347065).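 Further: cells exposed to compound for 48 hours before ATP readout.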 As to conditions: CellTiter-Glo ATP luminescence.
A short description of assay [7]: SU-DIPG-VI glioma cell viability, MIPE4.0 library, CellTiter-Glo luminescence, qHTS (AID 1347066; cut-off not given, nearly all actives have AC50 up to about 30 µM;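 further: cells exposed to compound for 48 hours before readout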). As to conditions: CellTiter-Glo ATP luminescence.
Assay [8] is described as follows: JHH-DIPG-1 glioma cell viability, MIPE5.0 library, CellTiter-Glo luminescence, qHTS (AID 1347067).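 Further: cells exposed to compound for 48 hours before readout.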 As to conditions: JHH-DIPG-1 glioma viability, CellTiter-Glo ATP luminescence.
Assay [9] is described as follows: SU-DIPG-XXV glioma cell viability, MIPE5.0 library, qHTS (AID 1347068; cut-off not given, nearly all actives have IC50 up to about 30 µM;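 on IC50: cells exposed to compound for 48 hours before viability readout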). A general note: Quantitative high-throughput screening tests each substance at several concentrations.
Assay [10] is described as follows: sensitizers of A549 cells to miR-34 induction, primary screen, imaging, A549 dox-inducible miR-34, nuclei and caspase counts (AID 1347080;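 active means compounds whose cell count with miR-34 switched on is under 0.7 times the count with it off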). Conditions: A549 miR-34 inducible, Hoechst nuclei count, 48 h.
A short description of assay [11]: survival rescue of mitochondrial mutant cells in low glucose, primary screen, MELAS cybrids, Rieske KO mouse fibroblasts, CellTiter-Glo (AID 1508586;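 active means mean z-score across replicates of 1.96 or higher in either the MELAS or the Rieske mutant cell line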;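 further: z relative to plate mean and SD of compound and empty wells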).
[12] abbreviates: MELAS cybrid survival, CellTiter-Glo 48 h, stronger effect = higher value.
[13] abbreviates: Rieske KO mouse fibroblast survival, CellTiter-Glo 72 h.

Turning to `CCc1c(C(=O)C(N)=O)c2c(OCC(=O)O)cccc2n1Cc1ccccc1`, the outcome in [1], in assay [2], in assay [3], in assay [4], in assay [5] and in [6] was inactive. Besides, the result in assay [7], in assay [8] and in [9] was inactive. Further, the fold change in [10] (stronger effect = lower value, cell number ratio, induced over uninduced) was 0.89 (inactive); in assay [10] (measured here: relative caspase fold change +Dox/-Dox) it was 1.11. In addition, the cell count in assay [10] (measured here: total cells with miR-34 induction, stronger effect = lower value) was 7750; in assay [10] (measured here: total cells without miR-34 induction), 8710. Moreover, the z-score is -0.413 (inactive) in [11] (setting [12]) and 0.396 in [11] (setting [13]).
`COCC1(CO)C(=O)C2CCN1CC2` (centres undefined): the AC50 in assay [1] is 23500 nM (active); in assay [2] it was 20900 nM (active); in assay [3], 20900 nM (active); in assay [4] it was 18700 nM (active); in [5] it was 8330 nM (active); in assay [6], 16600 nM (active). For the same molecule, in assay [8], the AC50 is 10500 nM (active). The call in assay [9] was inactive.
`COc1cc2cc(c1Cl)N(C)C(=O)C[C@H](OC(=O)C(C)C)[C@]1(C)O[C@@H]1[C@H](C)[C@@H]1C[C@@](O)(NC(=O)O1)[C@H](OC)/C=C/C=C(\C)C2`: the call in [1], in assay [2], in [3], in [4] and in assay [7] was inactive. In addition, the AC50 in [5] is 33.2 nM (active); in assay [6] it was 6.62 nM (active); in assay [8], 7.42 nM (active).
Turning to `O=C1C=CC[C@@H]2[C@H]3CCCN4CCC[C@@H](CN12)[C@@H]34`, the call in [1], in assay [2], in assay [5], in assay [6], in [7] and in assay [8] was inactive. In [9], the outcome was inactive.
Turning to `Clc1ccccc1C(c1ccccc1)(c1ccccc1)n1cccn1`, the AC50 in assay [1] was 23500 nM (active); in [6], 33200 nM (active); in assay [8] it was 23500 nM (active). In addition, the outcome in assay [2], in [7] and in assay [9] was inactive.
As for `C[C@]12COC(=O)C[C@@H]1CC[C@@H]1[C@@H]2CC[C@@]2(C)[C@H]1CC[C@]2(C)O`, the result in assay [1], in assay [2], in [3], in assay [4], in assay [5] and in assay [7] was inactive. The molecule was classed as inactive in assay [8] and in [9]. Besides, the z-score is 0.293 (inactive) in assay [11] (setting [12]) and 0.228 in [11] (setting [13]).
With `C/C=C(\C)C(=O)N[C@@H](c1ccccc1)[C@@H](O)C(=O)O[C@H]1C[C@@]2(O)[C@@H](OC(=O)c3ccccc3)[C@@H]3[C@]4(OC(C)=O)CO[C@@H]4C[C@H](O)[C@@]3(C)C(=O)[C@H](OC(C)=O)C(=C1C)C2(C)C`, the figures for the AC50 in [1] and in assay [6] were 13.2 nM (active) and 23.5 nM (active), respectively. Further, the molecule was classed as inactive in assay [2], in assay [3], in [4] and in [7].
Turning to `COC12C(COC(N)=O)C3=C(C(=O)C(C)=C(N)C3=O)N1CC1C2N1C` (centres undefined), the AC50 in assay [1] was 1480 nM (active).
Consider `N=C1NC(=O)N2CC12` (centres undefined), for which the call in assay [1], in assay [2], in assay [5], in assay [6], in assay [8] and in [9] was inactive. Further, in [3], the concentration at half-maximal activity (AC50) was 2090 nM (active).
On to `C[C@]12CC[C@H]3[C@@H](CCC4=CC(=O)CC[C@@]43C)[C@@H]1CC[C@@H]2OC(=O)CCC1CCCC1`, for which the outcome in assay [1], in [3], in assay [4], in assay [5], in assay [7] and in assay [9] was inactive. In addition, the AC50 in assay [2] is 23500 nM (active).
`CC(C)(O)/C=C\C(=O)[C@](C)(O)[C@H]1[C@H](O)C[C@]2(C)[C@@H]3CC=C4[C@@H](C=C(O)C(=O)C4(C)C)[C@]3(C)C(=O)C[C@@]12C`: the AC50 is 66.1 nM (active) in [1]; 18700 nM (active) in assay [2]; 105 nM (active) in assay [3]; 29.6 nM (active) in assay [4]; 52.5 nM (active) in [5]; 29.5 nM (active) in [6]. The AC50 in assay [7] was 8330 nM (active); in assay [8], 52.5 nM (active). For the same molecule, in assay [9], the IC50 is 148 nM (active).

One may read the AC50 as the concentration giving half of the maximal activity seen. Broadly, the IC50 is the midpoint of a concentration-inhibition curve.
